High-throughput results from PubChem.
Hits are enriched below; roughly 2.9% of the tested compounds scored in any of these assays.
ALOX12 inh – inhibitors of human 12S-lipoxygenase ALOX12. P18054. purified 12hLO, xylenol orange hydroperoxide absorbance. AID 1671190. 580,000 tested, 1.1% active. Potency, µM (highest dose often 108 µM), without a hit: top-dose activity change, negative = inhibition, usual class: inhibitors; note: potency is the fitted concentration of half-maximal effect; % is set by controls: 0 for no effect and ±100 for the full control effect
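Hydroperoxide product was detected by ferrous iron/xylenol orange as the 573 to 405 nm absorbance ratio. Arachidonic acid at 40 uM (final) was turned over for 30 min at room temperature by 150 nM human 12hLO, pH 7.0 Hepes buffer, after 15 min compound preincubation.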
Pol kappa inh-1 – DNA polymerase kappa (human) inhibition; Potency, µM (doses to about 107 µM), without a hit: at the top dose activity, negative = inhibition, actives largely listed as inhibitors; Q9UBT6; 400,000 tested, 0.53% active; purified Pol kappa, fluorescent DNA synthesis assay, 10 min; note: potency is the fitted concentration of half-maximal effect; % is set by controls: 0 for no effect and ±100 for the full control effect
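Activity was followed as the change in fluorescence between reads at 0 and 10 min after starting the reaction with 50 nM substrate. Beforehand, 10 nM polymerase had been preincubated with compound for 15 min at room temperature.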
POLB inh – DNA polymerase beta (human) inhibition | P06746 | Pol beta primer extension/strand displacement, fluorescence kinetic | Potency, µM (titrated, usually from 114 µM), without a hit: at the top dose activity change, negative = inhibition, actives largely listed as inhibitors | 340,000 tested, 1.3% active | AID 485314; note: potency is the fitted concentration of half-maximal effect; % is set by controls: 0 for no effect and ±100 for the full control effect
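Kinetic readout of DNA synthesis with strand displacement by Pol beta. Compound and 10 nM enzyme sit 15 min at room temperature; 50 nM substrate starts the reaction, read immediately and at 10 min.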
Pol eta inh-1 – inhibitors of human DNA polymerase eta | Q9Y253 | 390,000 tested, 1.2% active | Potency, µM (titrated, usually from 114 µM), without a hit: at the highest dose activity change, negative = inhibition, most hits filed as inhibitors | recombinant Pol eta, fluorescent DNA replication assay; note: potency is the fitted concentration of half-maximal effect; % is set by controls: 0 for no effect and ±100 for the full control effect
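Fluorescent replication assay: 50 nM final substrate added after a 15 min room-temperature compound preincubation with 10 nM enzyme. Signal taken at 0 min and again at 10 min.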
POLI inh – blocks human DNA polymerase iota activity; Potency, µM (top dose mostly 115 µM), inactives show top-dose activity, negative = inhibition, hits mostly inhibitors; AID 588590; 390,000 tested, 1% active; Q9UNA4; Pol iota fluorescent replication assay, 10 min; note: potency is the fitted concentration of half-maximal effect
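Pol iota at 10 nM preincubated 15 min with compounds at room temperature; reaction started with fluorescent substrate, 50 nM final. Fluorescence read kinetically at 0 and 10 min; buffer-only wells as negative control.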
PI5P4K alpha inh – PI5P4K alpha (human) kinase inhibition; P48426; PI5P4Kalpha enzyme, ADP-Glo luminescence, 60 min; stronger effect = lower value; max response, %; 330,000 tested, 1.2% active; AID 652105; active = max response of -50% or lower; inconclusive = between -30% and -50%; inactive = -30% or higher; note: value at the top dose of about 77 µM; % is set by controls: 0 for no effect and ±100 for the full control effect
Target sequence (P48426 whole entry, looked up): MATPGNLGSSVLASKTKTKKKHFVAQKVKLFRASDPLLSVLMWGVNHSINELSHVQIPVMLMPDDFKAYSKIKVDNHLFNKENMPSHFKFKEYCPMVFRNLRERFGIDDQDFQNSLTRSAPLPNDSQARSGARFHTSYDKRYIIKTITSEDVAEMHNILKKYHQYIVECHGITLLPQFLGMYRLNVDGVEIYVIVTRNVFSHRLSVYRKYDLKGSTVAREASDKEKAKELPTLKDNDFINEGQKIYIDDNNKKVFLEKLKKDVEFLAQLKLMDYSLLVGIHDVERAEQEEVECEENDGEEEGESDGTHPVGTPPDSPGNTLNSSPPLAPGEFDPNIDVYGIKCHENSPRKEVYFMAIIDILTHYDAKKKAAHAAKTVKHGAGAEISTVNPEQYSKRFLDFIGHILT
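Controls without substrate or without enzyme flank wells where PI5P4Kalpha converts substrate using 5 microM ATP (final). Incubation lasts 60 minutes at room temperature; ADP formed is read by ADP-Glo luminescence.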
POLI cherry-pick – Inhibitors of human DNA polymerase iota, confirmation | shares compounds with Pol kappa inh-1 | Pol iota primer extension, TAMRA/BHQ fluorescence | Potency, µM, most hits filed as inhibitors | 1,500 tested, 77% active; note: potency is the fitted concentration of half-maximal effect
Pol kappa inh-2 – Pol kappa (human) inhibition, cherry-pick confirmation | shares compounds with Pol eta inh-1 | purified Pol-kappa, fluorescent strand-displacement substrate | Potency, µM, hits mostly inhibitors | 920 tested, 76% active; note: potency is the fitted concentration of half-maximal effect
Pol eta inh-2 – Pol eta (human) inhibition, cherry-pick confirmation | shares compounds with Pol eta inh-1 | AID 720502 | Pol eta primer extension, TAMRA/BHQ fluorescence, 10 min | 2,600 tested, 64% active | Potency, µM, most hits filed as inhibitors; note: potency is the fitted concentration of half-maximal effect
An asterisk follows results filed as active; u = inconclusive; x = no result given; [ ] = dose if it differs, or a comment. Unless noted, calls come from the whole dose curve; as a rule, active = well fitted inhibition curve with a large enough effect; inconclusive = small, poorly fitted or top-dose-only effect, or another doubt; inactive = no such curve, though single readings can be large or run the other way.

SMILES | ALOX12 inh | Pol kappa inh-1 | POLB inh | Pol eta inh-1 | POLI inh | PI5P4K alpha inh | POLI cherry-pick | Pol eta inh-2 | others
Cc1cccc(C(=O)Oc2csc(=S)n2C(=O)c2cccc(C)c2)c1 | u | -28% | 19% | -5% | u | x | x | x
Cn1nc(C(=O)OCCOc2cccc(Cl)c2)c2ccccc2c1=O | -14% | x | x | x | x | x | x | x
Cc1cc(C)c(NC(=O)Cn2c(=O)n(Cc3ccc(C(=O)NCc4ccco4)cc3)c(=O)c3sccc32)c(C)c1 | u | u | 1.1µM* | u | u | x | 47* | 67*
O=S(=O)(Nc1nc2ccccc2nc1Nc1ccc(Cl)cc1)c1ccc2c(c1)OCCO2 | -22% | x | x | x | x | x | x | x
CC(NC(=O)C(=O)Nc1c2c(nn1-c1ccc(F)cc1)CSC2)c1ccccc1 (centres undefined) | -60% | -1%[60.1 µM] | u | -7% | u | x | x | x
Cc1ccc(/C=C/C(=O)N2CCN(Cc3ccccc3)CC2)o1 | -20% | -11% | 1% | -21% | 14% | -14 | x | x
CS(=O)(=O)N1CCCC(C(=O)NCc2ccc(OCC3CC3)nc2)C1 (centres undefined) | 32% | x | x | x | x | x | x | x
CC(C)N(c1ccccc1)c1ccc(NC(=O)c2cc(=O)c3ccccc3o2)cc1 | -8% | x | x | x | x | x | x | x
COc1ccccc1NC(=O)N1CCC(CCc2ccc(C)cc2)CC1 | 13% | x | x | x | x | x | x | x
COc1cc(/C=C2\SC(=Nc3ccc(Cl)c(C(=O)O)c3)NC2=O)c(Br)c(Br)c1O | u | 40µM* | 8.9µM* | 18µM* | 22µM* | -106* | 67* | u | Pol kappa inh-2=8.4*
CC(C(=O)NC(=O)NC1CCCC1)N(C)Cc1cccc(F)c1 (centres undefined) | -5% | x | x | x | x | x | x | x
COCCCNc1c2c3c(cccc3[nH]c1=O)C(=O)c1ccccc1-2 | u | u | 25µM* | u | u | -30 | u | u | Pol kappa inh-2=u
Cc1ccc(COc2ccc(C=O)cc2Cl)cc1 | -14% | x | x | x | x | x | x | x
COc1ccc(-c2cc3c(=O)[nH]nc(SCC(=O)N4CCCC4)n3n2)cc1OC | 26% | x | x | x | x | x | x | x
COc1c(CC=C(C)C)cc(C2CC(=O)c3c(O)cc(O)cc3O2)cc1CC=C(C)C (centres undefined) | u | -12% | -30% | -21% | -6% | -6 | x | x
Cc1ccc(S(=O)(=O)N2[C@@H](c3ccc(Cl)cc3)C(C(=O)O)=CC[C@H]2c2ccc(C(C)C)cc2)cc1 | u | -38% | x | u | -6% | -5 | 60* | 85* | Pol kappa inh-2=42*
CCSc1nnc(NC(=O)CSc2sc3c(O)cc(=O)[nH]c3c2C#N)s1 | u | 20µM* | 35µM* | 3.5µM* | 3.5µM* | -102* | 42* | 24* | Pol kappa inh-2=9.5*
NCc1ccccc1OC(F)(F)F | 4% | x | x | x | x | x | x | x
CNC(=O)CCn1ncc2cc(OCc3ccccc3-c3ccccc3COC)ccc21 | 1%[176 µM] | x | x | x | x | x | x | x
N=C1/C(=C\c2ccc(-c3cccc(C(=O)O)c3)o2)C(=O)N=C2SC=C(c3ccccc3)N12 | 40µM* | 40µM* | 20µM* | 8.9µM* | 20µM* | -98* | 30* | 9.5*
COc1ccc(CCNC(=O)CCc2c(C)c3cc4c(C)c(C)oc4cc3oc2=O)cc1 | -14% | 3% | 21% | -15% | u | x | x | x
Oc1ccc(-c2cn3c(n2)SCC3)cc1O | u | 7.1µM* | 1.3µM* | 2.8µM* | 2.5µM* | -13 | 9.5* | 3.4*
COc1ccc(N(C(=O)c2snc(C(N)=O)c2N)C(C(=O)NC2CCCC2)c2cc(OC)ccc2OC)c(OC)c1 (centres undefined) | 4% | -9% | 3% | -4% | 15% | -2 | x | x
O=C(N/C=C/c1ccco1)NCc1ccccc1 | u | 35µM* | 16µM* | 18µM* | u | u | 27* | 27*
C/C(=N\NC(=O)c1cc(-c2cccc([N+](=O)[O-])c2)n[nH]1)c1ccccc1O | -23% | -32% | 11µM* | 8.9µM* | -11% | -1 | 47* | x | Pol kappa inh-2=84*
SMILES | ALOX12 inh | Pol kappa inh-1 | POLB inh | Pol eta inh-1 | POLI inh | PI5P4K alpha inh | POLI cherry-pick | Pol eta inh-2 | others
CN1CCN(c2ccc(Nc3c4ccccc4nc4ccccc34)cc2)CC1 | u | 19µM* | x | x | x | x | 42* | x | Pol kappa inh-2=30*
CN(C)/C=C/C=C1C(=O)CCCC1=O | 6% | 79µM* | 20µM* | 10µM* | 1.1µM* | -1 | 67* | 38*
COc1ccc(CSC2=C(C#N)C(=O)NC3(CCCCC3)S2)cc1 | u | x | x | -15% | x | u | x | x
COc1cc(OC)c(-c2c3cc(O)c(=O)cc-3oc3cc(O)c(O)cc23)cc1OC | u | u | 20µM* | x | x | -30 | 1.3* | 67* | Pol kappa inh-2=19*
COc1ccc(CCC(=O)O)c(O)c1 | 28% | 71µM* | 40µM* | 32µM* | u | -2 | 75* | 67*
CCOc1ccc(/C=C/C(=O)c2ccccc2)cc1OC | -6% | -4% | 14% | -6% | -13% | 4 | x | x
Cc1ccc(-n2nc3c(=O)n(C(C)C(=O)NCc4ccccc4C)nc(C)c3c2C)cc1 (centres undefined) | u | -10% | 45µM* | 89µM* | -25% | x | 75* | u | Pol kappa inh-2=67*
NC(=O)NC(=O)COC(=O)c1cc(Cl)ccc1Cl | 34% | x | x | x | x | x | x | x
COc1ccc2sc(/C=C/c3ccccc3O)[n+](C)c2c1 | 40µM* | -27% | 18µM* | 50µM* | 18µM* | -20 | 67* | 34* | Pol kappa inh-2=67*
O=c1cc(-c2ccc(O)c(O)c2)oc2cc(O)c(C3OC(CO)C(O)C(O)C3O)c(O)c12 (centres undefined) | 31% | 20µM* | 4.5µM* | 3.2µM* | 10µM* | -6 | 42* | 19*
Cc1ccc(NC(=O)C2CCCC2)cc1Cl | 250% | -11% | x | -2% | 1% | 0 | x | x
O=C(CCSCCC(=O)NCc1ccco1)NCc1ccco1 | -37% | u | 22µM* | 11µM* | -69% | u | 34* | 27*
CC(C)NC(=O)NC(C)C | 4%[176 µM] | x | x | x | x | x | x | x
